We go through 35 molecules from PubChem BioAssay.

The nature of this experiment: calcein-AM signal in unstimulated myeloma cells – cell-based, calcein-AM fluorescence, 48 h, PK04 Diversity Set, profiling panel (AID 1166).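 Further: cells grown under basal conditions without added stimulus; test concentration not given here.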 As to conditions: RPMI8226 myeloma viability, higher = more signal.
For the molecule `O=C1C[C@]2(c3ccc([N+](=O)[O-])cc3)C(=O)N(Cc3ccccc3)c3cc(CO)ccc3[C@H]2N1CC12CC3CC(CC(C3)C1)C2`, the z-score was 0.329.

Take `Cc1c(NC(=O)/C(C#N)=C/C=C/c2ccc(N(C)C)cc2)c(=O)n(-c2ccccc2)n1C`: the z-score was 0.285.

With `COCCOC(=O)N1C(=O)[C@@]2(c3ccccc31)[C@H](c1ccc(OCCO)cc1)N1[C@H](c3ccccc3)[C@H](c3ccccc3)OC(=O)[C@H]1[C@@H]2C(=O)Nc1nc2ccccc2s1`, the z-score is -1.57.

On to `COCCCNC(=O)[C@@]1(Sc2ccc(C)cc2)CC(=O)N(Cc2cc(C(F)(F)F)cc(C(F)(F)F)c2)[C@@H]1c1ccc(CO)cc1`, for which the z-score is 1.42.

Regarding `CCCC[C@@H]1C[C@H]1[C@@H](NC(=O)c1ccccc1)c1ccc(Cl)cc1`, the z-score is -1.45.

On to `CC(C)C(CO)N1C(=O)[C@]2(C)C3C(=O)OCCC/C=C\[C@H]3OC23C=CCN(c2ccc(Cl)cc2)C(=O)[C@@H]13` (stereo not given in full), for which the z-score is 0.163.

Turning to `COC(=O)[C@@]1(Cc2ccc(OC)cc2)[C@H]2c3cc(C(=O)N4CCCC4)n(CCc4cc5ccccc5[nH]4)c3C[C@H]2CN1C(=O)c1ccccc1`, the z-score is -1.84.

As to `CCCC[C@@H]1C[C@H]1[C@@H](NC(=O)c1cccnc1)c1ccc(-c2ccccc2)cc1`, the z-score is -2.21.

Consider `[N-]=[N+]=Nc1ccccc1[C@@H]1OC(c2ccc(OCCCO)cc2)=N[C@]1(CCS(=O)(=O)c1ccccc1)C(=O)NCCN1CCOCC1`, for which the z-score was -1.58.

Regarding `C[C@@H](OCc1ccccc1)C1NC(=O)[C@@]23C(=O)N[C@@H](Cc4ccccc4)C2[C@H](C)[C@@]2(C)O[C@H]2C3/C=C/C/C=C\CNC(=O)CNC1=O` (stereo not given in full), the z-score was -1.25.

Consider `C=C(CCCC)/C(=C/C[C@@H](OC(=O)c1ccncc1)c1cccc(OCCO)c1)c1cnc2ccccc2c1`, for which the z-score is -1.5.

Turning to `CC(=O)n1cc(C(O)C2C=CC3C(=O)N(c4ccccc4)C(=O)C3N2Nc2ccccc2)c2ccccc21` (stereo not given), the z-score was -1.19.

For the molecule `C=CCN1C(=O)[C@]2(CC=C)N=C(c3ccc(OCCCO)cc3)O[C@@H]2c2ccccc21`, the z-score is -3.86.

Take `CCOC(=O)C[C@H]1[C@H](OC(=O)Cc2ccc3c(c2)OCO3)[C@@H](NC(=O)C2CCCCC2)c2cc(OCCCO)ccc2N1C(=O)c1ccc2ccccc2n1`: the z-score was -1.18.

As to `O=C1O[C@@H](c2ccccc2)[C@@H](c2ccccc2)N2[C@@H](c3ccccc3OCCO)[C@]3(C(=O)Nc4ccc(C#CC5=CCCCC5)cc43)[C@@H](C(=O)NC[C@H](O)c3ccccc3)[C@H]12`, the z-score is -4.07.

With `O=C1OCC=C[C@H]2OC34C=CCN(Cn5nnc6ccccc65)C(=O)[C@H]3N(CCCCCCO)C(=O)[C@@H]4[C@@H]12` (stereo not given in full), the z-score was 0.447.

Turning to `COCCCNC(=O)[C@]1(Cc2ccccc2N=[N+]=[N-])N=C(c2ccc(OCCCO)cc2)O[C@@H]1c1ccccc1N=[N+]=[N-]`, the z-score is -3.99.

Take `CC(C)c1ccc(NN2C(C(O)c3ccco3)C=CC3C(=O)N(c4ccccc4)C(=O)C32)cc1` (stereo not given): the z-score is -0.166.

For the molecule `Cc1ccc(S[C@]2(C(=O)NCC(C)C)CC(=O)N(Cc3ccccc3Cl)[C@@H]2c2ccc(CO)cc2I)cc1`, the z-score is -1.67.

On to `C=CCC(OC(C)=O)[C@@H]1[C@@H](N(Cc2ccc(-c3ccccc3)cc2)C(=O)c2cccc3ccccc23)c2cc(OCCCO)ccc2N1C(=O)Cc1ccc2ccccc2c1` (stereo not given in full), for which the z-score was -0.183.

For `CC=CC(O)C1C=CC2C(=O)N(C)C(=O)C2N1Nc1ccc([N+](=O)[O-])cc1[N+](=O)[O-]` (stereo not given), the z-score is -0.485.

Take `CC(C)(C)OC(=O)CC[C@]1(C(=O)NCCN2CCOCC2)N=C(c2ccc(OCCCO)cc2)O[C@H]1c1ccccc1`: the z-score is -0.51.

Turning to `CCCCC(=C=CC[C@@H](O)c1ccc(OCCO)cc1)C[C@@H](O)COCc1ccccc1`, the z-score is -0.586.

On to `COC(=O)[C@H](Cc1ccccc1)N1CC(/C=C/C2CC2)=C[C@@H]1[C@@H](O)Cc1ccccc1`, for which the z-score was -3.07.

Consider `COCCOC(=O)N1C(=O)[C@@]2(c3cc(C#CCC(C(=O)OC)C(=O)OC)ccc31)[C@H](c1ccc(OCCO)cc1)N1[C@H](c3ccccc3)[C@H](c3ccccc3)OC(=O)[C@H]1[C@@H]2C(=O)N1CCN(c2ncccn2)CC1`, for which the z-score is -1.07.

As for `CN(C)C(=O)[C@]1(CCC(=O)OC(C)(C)C)N=C(c2ccc(OCCCO)cc2)O[C@@H]1c1ccccc1`, the z-score was -0.014.

Turning to `COCCOC(=O)N1C(=O)[C@@]2(c3cc(C#CC4(O)CCCCCC4)ccc31)[C@H](C(N)=O)[C@H]1C(=O)O[C@H](c3ccccc3)[C@H](c3ccccc3)N1[C@@H]2c1ccccc1OCCO`, the z-score is -4.59.

Turning to `CC(CO)N1C(=O)[C@@H]2C3C(=O)OCCC/C=C\[C@H]3OC23C=CCN(Cn2nnc4ccccc42)C(=O)[C@@H]13` (stereo not given in full), the z-score is 0.285.

With `COC(=O)[C@@]1(Cc2ccc(OC)cc2)[C@H]2c3cc(C(=O)N(C)C)n(CCc4c[nH]c5ccc(O)cc45)c3C[C@H]2CN1C(=O)c1ccccc1`, the z-score was -1.32.

For `O=c1cccc(-c2cccc(Cl)c2)o1`, the z-score is -0.895.

With `O=C1O[C@H](c2ccccc2)[C@H](c2ccccc2)N2[C@H]1[C@@H](C(=O)O)[C@]1(C(=O)Nc3ccccc31)[C@H]2c1ccc(O)cc1`, the z-score was 0.605.

As for `COCCOC(=O)N1C(=O)[C@@]2(c3ccccc31)[C@H](C(=O)N1CCN(c3ncccn3)CC1)[C@H]1C(=O)O[C@H](c3ccccc3)[C@H](c3ccccc3)N1[C@@H]2c1ccc(OCCO)cc1`, the z-score is -0.156.

With `CCOC(=O)C1=C[C@@H](c2ccccc2)N(S(=O)(=O)c2ccc(C)cc2)[C@H]1c1cccc(Cl)c1`, the z-score was -1.48.

With `O=C1c2ccccc2[C@](Cc2ccccc2I)(C(=O)NCCN2CCOCC2)[C@H](c2ccc(CO)cc2)N1Cc1ccccc1`, the z-score is -0.347.

As for `O=C(O)[C@H]1C[C@H]2C(=O)N3CCC[C@H]3C(=O)N2[C@H]1c1cccc(OCCO)c1`, the z-score is -0.8.
